Results reported in PubChem BioAssay AID1825 (The Scripps Research Institute Molecular Screening Center, 2009).
In all, about 290,000 compounds went through this assay and about 2,300 (0.79%) were called active. This is one part of a sample in which actives are shown more often than they occur. Rule as the data show it: active = inhibition above about 22%; inactive = the rest.

Test: IEC-6 cell viability reduction – luminescence, cytotoxicity control for KLF5 inhibitor project, primary screen (AID 1825);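 also: 0% = plate median of test compound wells and 100% = cytotoxic reference compound wells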
Conditions: IEC-6 cytotoxicity, at 5 µM, stronger effect = higher value

Structure (SMILES) | inhibition
Cc1ccc(NS(=O)(=O)c2ccc(F)cc2)nc1 | 1.3% (inactive)
CCc1ccc(OCC2c3cc(OC)c(OC)cc3CCN2C(C)=O)cc1 (stereo unspecified) | 9% (inactive)
Cc1cccc(NC(=O)C(C)SCc2ccccc2)c1 (stereo unspecified) | 0.6% (inactive)
CC1(C)Cc2cccc(OCC(=O)N3CCN(c4ccc([N+](=O)[O-])cc4)CC3)c2O1 | 4.2% (inactive)
CCOC(=O)c1cnc(-n2nc(C)cc2C)nc1Nc1cccc(C(C)=O)c1 | 1.3% (inactive)
COCCN1C(=O)C(=O)/C(=C(/O)c2ccc(S(=O)(=O)N3CCOCC3)cc2)C1c1ccc(OC)c(OC)c1 (stereo unspecified) | 5.3% (inactive)
CC1CN(C(=S)Nc2ccccc2F)CC(C)O1 (stereo unspecified) | 1.8% (inactive)
COC(=O)NC1(C(F)(F)F)NC(=O)N(C2CCCCC2)C1=O (stereo unspecified) | 1.9% (inactive)
Cc1nc2ccccc2c(=O)n1Cc1ccc([N+](=O)[O-])cc1 | -1.7% (inactive)
C=CCC1(CC=C)CCCN1C(=O)c1cc(COc2ccc(-n3cncn3)cc2)on1 | 22.6% (active)
CCn1ccnc1CN(C)C(=O)c1cc(COc2ccc(-n3cncn3)cc2)on1 | -7.1% (inactive)
O=C(CN1CCCCCC1)Nc1ccc(Cl)cc1F | 8.4% (inactive)
COc1ccc(N2CCN(S(=O)(=O)c3ccc4c(c3)NC(=O)C(C)C(=O)N4)CC2)cc1 (stereo unspecified) | 1% (inactive)
CC(=O)c1ccc(Oc2cc(C)nc(-n3nc(C)cc3C)n2)cc1 | 85.4% (active)
Cc1ccc(Nc2nc(N3CCOCC3)nc(N3CCOCC3)n2)cc1Cl | 68.1% (active)
O=C(Nc1ccc(Br)cn1)c1ccc([N+](=O)[O-])o1 | 16.7% (inactive)
CSc1nc2ccc(NC(=O)c3c(F)cccc3F)cc2s1 | 8.5% (inactive)
Cc1nnc(NC(=O)Nc2ccc(Cl)c(Cl)c2)s1 | 4.3% (inactive)
CCN(Cc1nc2ccccc2c(=O)[nH]1)Cc1cc(=O)oc2cc(C)c(C)cc12 | 2% (inactive)
CC(=O)Nc1ccc(Nc2ncnc3c2nnn3Cc2ccccc2Cl)cc1 | 1.1% (inactive)
C[C@@H]1C[C@@H]2O[C@H]2/C=C\C=C\C(=O)Cc2c(Cl)c(O)cc(O)c2C(=O)O1 | 44.5% (active)
O=[N+]([O-])c1ccccc1S(=O)(=O)Nc1cccc2cccnc12 | 55.6% (active)

Structure (SMILES) | inhibition
Cc1ccc(CS(=O)(=O)c2ncc(Cl)c(C(=O)Nc3nnc(C)s3)n2)cc1 | 83.7% (active)
CCc1nn(CCCC(=O)Nc2ccc(C)c(C)c2)c(=O)c2cc3occc3n12 | -1.7% (inactive)
Cn1c(=O)c2c(nc(NCCc3ccccc3)n2Cc2ccccc2)n(C)c1=O | -1.8% (inactive)
CCOC(=O)C(=Cc1ccccc1OC)C(=O)OCC | -0.6% (inactive)
CN(CCc1ccccn1)C1CCCN(S(=O)(=O)c2ccccc2Cl)C1 (stereo unspecified) | 5.5% (inactive)
Cc1ccc(CNC(=O)C2CC(c3ccccc3[N+](=O)[O-])=NO2)o1 (stereo unspecified) | 4.8% (inactive)
Cc1cc(C(=O)N/N=C\C(Br)=C\c2ccccc2)c(C)o1 | 11.7% (inactive)
O=C(Nn1cc(C(=O)N2CCN(c3ccccc3F)CC2)c2ccccc2c1=O)c1cnccn1 | 23.7% (active)
Cc1ccc(Oc2ccc3c(c2)C(=O)N(c2cccc4cccnc24)C3=O)cc1 | 25.8% (active)
CCOC(=O)C1=C(c2ccc(OC)cc2)C(=O)c2ccccc2C1=O | -1.7% (inactive)
O=C(c1cc(COc2ccc(F)c(F)c2)on1)N1CCOCC1 | 0.8% (inactive)
CC(C)c1ccc(Cc2nnc(NCCCO)[nH]c2=O)cc1 | 3.6% (inactive)
CCc1ccc(CN(C)C(=O)C2CCC(=O)N(Cc3cccc(OC)c3)C2)nc1 (stereo unspecified) | 5.8% (inactive)
CCOc1ccc(NC(=O)c2nc(SCC)ncc2Cl)cc1 | 12.7% (inactive)
COc1ccccc1C1C2=C(COC2=O)Nc2cc3c(cc21)OCO3 (stereo unspecified) | 92.2% (active)
Cc1[nH]c(C)c(S(=O)(=O)N2CCN(c3cccc(C(F)(F)F)c3)CC2)c1C(=O)N1CCCC1 | -1.3% (inactive)
Cc1ccc2cc(C)c(N3CCN(c4ccc(F)cc4)CC3)nc2c1 | -5.5% (inactive)
CCCCCCn1cc(C(=O)O)c(=O)c2cc(F)c(N3CCCCC3)cc21 | 2.5% (inactive)
O=C(CSc1ncn[nH]1)N/N=C/c1ccc(F)cc1 | 2.8% (inactive)
Cn1c(=O)cc(OCC(=O)N2CCN(c3ccccc3F)CC2)c2ccccc21 | -5.1% (inactive)
Cc1nc2sccn2c(=O)c1S(=O)(=O)NCCc1ccccc1 | -0.1% (inactive)
O=C(Nc1ccccc1Cl)Nc1cccc2cccnc12 | 3.4% (inactive)

Structure (SMILES) | inhibition
c1ccc(-n2nnnc2-c2cccnc2)cc1 | 4.3% (inactive)
Cc1cc(C)nc(SCC(=O)c2ccc(Cl)cc2)n1 | -2.2% (inactive)
COc1ccccc1-c1nnc(NC(=O)c2cccc(N3C(=O)CCC3=O)c2)o1 | -5.8% (inactive)
CCC(CC)c1nnc(NC(=O)C2CCN(C(=O)c3ccco3)CC2)s1 | -0.9% (inactive)
COCCN1C(=O)C(=O)/C(=C(/O)c2ccc(S(=O)(=O)N3CCOCC3)cc2)C1c1ccc(O)c(OC)c1 (stereo unspecified) | -5.5% (inactive)
CCOC(=O)C(C(=O)OCC)C(C#N)c1ccccc1 (stereo unspecified) | 3.7% (inactive)
CCC(CC)C(=O)Nc1c2c(nn1-c1ccc(C)cc1)CS(=O)(=O)C2 | -3% (inactive)
CCN(C(=O)C1CCCN(c2nc(-c3ccc(OC)cc3)no2)C1)c1ccc(OC)cc1 (stereo unspecified) | -1.6% (inactive)
Cn1cccc1/C=N/NC(=O)c1ccc(OC(F)(F)C(F)F)cc1 | 2.6% (inactive)
O=C(Cc1ccc(-c2ccccc2)cc1)NC(c1ccccc1)c1ccccc1 | -1.8% (inactive)
Cc1cccc(-n2ncc(C#N)c2-n2cccc2)c1 | 1.1% (inactive)
CN(NC(=O)c1ccccc1F)c1nc(C(F)(F)F)nc2ccccc12 | 83.3% (active)
COc1ccc(CN2CCC(n3nccc3NC(=O)CCCc3ccccc3)CC2)cc1C | 2.8% (inactive)
COc1cccc(CNC(=O)c2nnn(CC(=O)Nc3cc(Cl)ccc3C)c2N)c1 | 19.7% (inactive)
CC(C)OCCCNc1ncnc2c1[nH]c1ccc(F)cc12 | 31.5% (active)
Cc1ccc(N/C=C/C(=O)c2ccccc2)cc1C | 0.5% (inactive)
O=c1oc2ccccc2cc1-c1cn(-c2ccccc2)c(=S)[nH]1 | 30.6% (active)
Cc1cccc(NS(=O)(=O)c2ccc(-c3cnc(C4CC4)o3)cc2)c1 | 77.2% (active)
COc1ccccc1N(CC(=O)N/N=C(\C)c1ccccc1O)S(=O)(=O)c1ccc(C)cc1 | 33.8% (active)
Cc1nn(CC(=O)N2CCCCC2)c(=O)c2nn(-c3ccccc3)c(C)c12 | -5.3% (inactive)
CCCC(=O)Nc1nc2ccc(NC(=O)c3c(F)c(F)c(OC)c(F)c3F)cc2s1 | 76.8% (active)
Cc1cc(Cl)ccc1C(=O)C1CCCN(C(=O)c2nonc2C)C1 (stereo unspecified) | -1.1% (inactive)
